PubChem BioAssay (NCATS)
“And” between values parts separate entries of the source, which are not always exact repeats. Equal values may be shown once. Records with an inconclusive call do not appear. For some of these results: Potency and affinity values are given separately. The source made the active and inactive calls.

Columns and labels:
[1] = qHTS profiling of the MIPE4 collection as inhibitors of Plasmodium falciparum (DD2) proliferation (AID 743345); conditions: P. falciparum Dd2 in erythrocytes, SYBR Green DNA, 72 h; at 28.5 µM (top of the series) unless noted
Summary of the method: (§1)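 Parasite DNA was quantified by SYBR Green I fluorescence (ex 485, em 535 nm) after overnight lysis in saponin/Triton buffer at room temperature. Cultures at 0.3% parasitemia and 2.5% hematocrit were first exposed to compound for 72 h at 37 C; signals were normalised to artemisinin (0.29 uM) and vehicle wells.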

[2] = qHTS profiling of the MIPE4 collection as inhibitors of Plasmodium falciparum (HB3) proliferation (AID 743347);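 further: plate controls were DMSO vehicle wells for no effect and artemisinin wells for full effect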; conditions: P. falciparum HB3 in erythrocytes, SYBR Green DNA, 72 h; at 28.5 µM (top of the series) unless noted
Summary of the method: as §1

[3] = Ebola virus entry assay, blue channel fluorescence
[4] = Ebola virus entry assay, green fluorescence channel
[5] = Ebola virus entry assay, ratio channel readout
[6] = Ebola virus entry assay, ratio channel
[7] = Ebola virus entry assay, green channel fluorescence
[8] = Ebola virus entry assay, blue channel fluorescence; remark: listed apart in the source
[9] = Ebola virus entry assay, reporter ratio channel; AC50: Channel type: primary unless noted; outcome: Channel type: primary unless noted
[10] = Ebola virus entry assay, blue channel (ratio component)
[11] = Ebola virus entry reporter assay, green channel fluorescence
[12] = Ebola virus entry cell assay, ratio channel
[13] = Ebola virus entry assay, blue channel fluorescence; remark: listed apart in the source
[14] = molecular target: Hexokinase-4 (Homo sapiens) + Glucokinase regulatory protein (Homo sapiens) (UniProt P35557+Q14397); assay: qHTS assay for inhibitors of recombinant human GCK-GKRP interaction: HTRF assay (AID 743207; active means well fitted curve in the direction sought with a large enough effect; an effect the other way counts as inactive or inconclusive;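 further: 0% = DMSO with GCK present and -100% = DMSO wells lacking GCK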)
Summary of the method: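 HTRF read-out (ex 320 nm; 615/665 nm emission) after 60 min RT equilibration of 5 nM GST-GCK, 5 nM FLAG-GKRP, 2 uM S6P, compound and anti-FLAG/anti-GST detection antibodies; signal normalized between DMSO wells with and without GCK.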

[15] = qHTS Assay for Identifying Gametocytocidal Compounds (AID 743244; active means well fitted curve in the direction sought with a large enough effect; an effect the other way counts as inactive or inconclusive;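 further: on the % scale 0 is the no-effect control and ±100 the full control effect; actives lower the fluorescent signal which means gametocytes are killed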); conditions: P. falciparum 3D7 stage III-V gametocytes, alamarBlue, 72 h; max response: stronger effect = lower value
Summary of the method: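 3D7 gametocytes, stages III–V, 20,000/well; cpd 72 h, 37 °C/5% CO2; + alamarBlue 24 h; fluor. Ex 525/Em 598.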

[16] = qHTS assay for cell viability of HEK293 cells (AID 743288; active means well fitted curve in the direction sought with a large enough effect; an effect the other way counts as inactive or inconclusive; further: on the % scale 0 is the no-effect control and ±100 the full control effect; nearly all actives have a fitted effect of over 50% in size); conditions: ATP luminescence (CellTiter-Glo), 18 h, stronger effect = lower value
Summary of the method: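 ATP luminescence (CellTiter-Glo) reports metabolically competent cell number after parental HEK293 cells, 2,000/well, were treated with DMSO-dissolved compounds for 18 h at 37 C; reagent incubation 30 min, room temperature.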

[17] = qHTS profiling of the MIPE4 collection as inhibitors of Plasmodium falciparum (3D7) proliferation (AID 743344);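 further: scaled between DMSO vehicle wells and 0.29 µM artemisinin as full inhibition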; conditions: P. falciparum 3D7 in erythrocytes, SYBR Green DNA fluorescence, 72 h; at 28.5 µM (top of the series) unless noted
Summary of the method: as §1

Sequence of Hexokinase-4 (Homo sapiens) + Glucokinase regulatory protein (Homo sapiens) (P35557 whole entry, looked up): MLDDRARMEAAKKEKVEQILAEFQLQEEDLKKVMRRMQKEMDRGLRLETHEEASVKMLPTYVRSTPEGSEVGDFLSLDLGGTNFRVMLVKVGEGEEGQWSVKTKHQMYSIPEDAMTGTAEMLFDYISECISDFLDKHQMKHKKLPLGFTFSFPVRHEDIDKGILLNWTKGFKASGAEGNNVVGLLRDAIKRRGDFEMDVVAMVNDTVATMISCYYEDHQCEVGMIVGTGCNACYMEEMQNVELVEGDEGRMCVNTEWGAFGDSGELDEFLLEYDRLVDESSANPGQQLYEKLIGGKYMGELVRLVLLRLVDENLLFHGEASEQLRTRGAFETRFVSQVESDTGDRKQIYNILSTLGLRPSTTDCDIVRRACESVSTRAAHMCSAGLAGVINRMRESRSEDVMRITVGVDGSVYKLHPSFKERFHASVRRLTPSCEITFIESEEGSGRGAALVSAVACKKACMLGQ
Sequence of Hexokinase-4 (Homo sapiens) + Glucokinase regulatory protein (Homo sapiens) (Q14397 whole entry, looked up): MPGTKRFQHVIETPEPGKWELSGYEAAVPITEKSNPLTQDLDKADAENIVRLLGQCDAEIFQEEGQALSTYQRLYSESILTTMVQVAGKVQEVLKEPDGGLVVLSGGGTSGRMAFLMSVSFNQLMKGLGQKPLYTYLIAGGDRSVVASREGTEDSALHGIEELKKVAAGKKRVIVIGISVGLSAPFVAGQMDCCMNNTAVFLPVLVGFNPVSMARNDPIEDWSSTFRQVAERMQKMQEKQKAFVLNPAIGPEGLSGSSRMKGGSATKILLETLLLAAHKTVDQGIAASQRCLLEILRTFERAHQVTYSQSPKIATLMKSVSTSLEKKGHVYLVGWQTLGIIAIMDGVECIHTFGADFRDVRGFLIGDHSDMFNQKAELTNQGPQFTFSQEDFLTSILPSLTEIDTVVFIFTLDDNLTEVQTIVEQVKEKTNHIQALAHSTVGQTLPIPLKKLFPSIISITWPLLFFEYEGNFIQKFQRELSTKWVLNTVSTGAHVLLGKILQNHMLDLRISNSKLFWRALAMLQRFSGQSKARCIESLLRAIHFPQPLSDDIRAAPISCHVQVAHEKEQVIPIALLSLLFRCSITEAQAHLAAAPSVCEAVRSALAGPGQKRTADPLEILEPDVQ

CC(C)[C@H](N)C(=O)OCCOCn1cnc2c(=O)[nH]c(N)nc21
inactive: outcome [3] | outcome [4] | outcome [5] | outcome [6] | outcome [7] | outcome [8] | outcome [9] | outcome [10] | outcome [11] | outcome [12]
94%: parasite growth remaining, % of DMSO control (lower = more inhibition) [1]
102%: growth, % of control [2]

CCN1CC(CCN2CCOCC2)C(c2ccccc2)(c2ccccc2)C1=O (stereo not given)
inactive: outcome [3] | outcome [4] | outcome [5] | outcome [6] | outcome [7] | outcome [8] | outcome [9] | outcome [10] | outcome [12]

COc1cc(C(=O)NS(=O)(=O)c2ccccc2C)ccc1Cc1cn(C)c2ccc(NC(=O)OC3CCCC3)cc12
inactive: outcome [3] | outcome [4] | outcome [5] | outcome [13] | outcome [6] | outcome [7] | outcome [8] | outcome [9] | outcome [10] | outcome [11] | outcome [12]

C[N+]1(C)CCCC(OC(=O)C(O)(c2ccccc2)c2ccccc2)C1 (stereo not given)
inactive: outcome [3] | outcome [4] | outcome [5] | outcome [6] | outcome [7] | outcome [8] | outcome [9] | outcome [10] | outcome [11] | outcome [12]

O=C(O)CCCc1ccc(N(CCCl)CCCl)cc1
82.7%: parasite growth remaining, % of DMSO control (lower = more inhibition) [1]
70.9%: parasite growth, % of DMSO control [17]
54.2%: growth, % of control [2]
inactive: outcome [14] | max response [15] -1.81% and 3.48% | max response [16] -9.24% and -11.4% | outcome [3] | outcome [4] | outcome [5] | outcome [6] | outcome [7] | outcome [8] | outcome [9] | outcome [10] | outcome [12]

CC(C)N(CCC(C(N)=O)(c1ccccc1)c1ccccn1)C(C)C (stereo not given)
95.7%: growth, % of control [2]
105%: parasite growth, % of DMSO control [17]
100%: parasite growth remaining, % of DMSO control (lower = more inhibition) [1]
inactive: outcome [14] | max response [15] 11.9% and -6.08% and 19.7% | outcome [3] | outcome [4] | outcome [5] | outcome [6] | outcome [7] | outcome [8] | outcome [9] | outcome [10] | outcome [11] | outcome [12]

CNCCCC12CCC(c3ccccc31)c1ccccc12
inactive: outcome [4] | outcome [9] inactive [Channel type: confirmation] | outcome [10]
active: AC50 [3] 3.16 µM | AC50 [5] 3.17 µM | AC50 [13] 3.55 µM | AC50 [6] 3.16 µM | AC50 [12] 3.16 µM

CCn1cc(C(=O)O)c(=O)c2cc(F)c(N3CCNC(C)C3)c(F)c21 (stereo not given)
inactive: outcome [3] | outcome [4] | outcome [5] | outcome [13] | outcome [6] | outcome [7] | outcome [8] | outcome [9] | outcome [10] | outcome [12]

C[C@]12CCC(=O)C=C1CC[C@H]1[C@@H]3CC[C@](O)(C(=O)CO)[C@@]3(C)C[C@H](O)[C@@]12F
inactive: outcome [3] | outcome [4] | outcome [5] | outcome [6] | outcome [7] | outcome [8] | outcome [9] | outcome [10] | outcome [11] | outcome [12]

C=CCN1C[C@H](C(=O)N(CCCN(C)C)C(=O)NCC)C[C@@H]2c3cccc4[nH]cc(c34)C[C@H]21
inactive: outcome [3] | outcome [4] | outcome [5] | outcome [13] | outcome [6] | outcome [7] | outcome [9] | outcome [10]
active: AC50 [12] 15.8 µM

OCCOCCN1CCN(C2=Nc3ccccc3Sc3ccccc32)CC1
inactive: outcome [3] | outcome [4] | outcome [5] | outcome [13] | outcome [8] | outcome [10] | outcome [11] | outcome [12]

S=P(N1CC1)(N1CC1)N1CC1
inactive: outcome [3] | outcome [4] | outcome [5] | outcome [6] | outcome [7] | outcome [8] | outcome [9] | outcome [10] | outcome [12]

CCC1(C)CC(=O)NC1=O (stereo not given)
111%: parasite growth remaining, % of DMSO control (lower = more inhibition) [1]
inactive: outcome [3] | outcome [4] | outcome [5] | outcome [13] | outcome [6] | outcome [7] | outcome [8] | outcome [9] | outcome [10] | outcome [11] | outcome [12]

C=CCC1([C@H](C)CCC)C(=O)NC(=O)NC1=O
inactive: max response [15] -4.95% | outcome [3] | outcome [4] | outcome [5] | outcome [13] | outcome [7] | outcome [8] | outcome [9] | outcome [10] | outcome [12]

COCCCOc1ccnc(CS(=O)c2nc3ccccc3[nH]2)c1C (stereo not given)
inactive: outcome [3] | outcome [4] | outcome [5] | outcome [13] | outcome [6] | outcome [7] | outcome [8] | outcome [9] | outcome [10] | outcome [11] | outcome [12]
83.7%: growth, % of control [2]
74.1%: parasite growth remaining, % of DMSO control (lower = more inhibition) [1]
78.8%: parasite growth, % of DMSO control [17]

NCCCCCC(=O)O
inactive: outcome [3] | outcome [4] | outcome [5] | outcome [13] | outcome [6] | outcome [7] | outcome [8] | outcome [9] | outcome [12]

CN1C(CSCC(F)(F)F)Nc2cc(Cl)c(S(N)(=O)=O)cc2S1(=O)=O (stereo not given)
inactive: outcome [3] | outcome [4] | outcome [5] | outcome [13] | outcome [6] | outcome [7] | outcome [8] | outcome [9] | outcome [10] | outcome [12]

C[C@](N)(Cc1ccc(O)cc1)C(=O)O
inactive: outcome [3] | outcome [4] | outcome [5] | outcome [13] | outcome [6] | outcome [7] | outcome [8] | outcome [9] | outcome [10] | outcome [12]

O=C(N[C@H](CO)[C@H](O)c1ccc([N+](=O)[O-])cc1)C(Cl)Cl
inactive: outcome [3] | outcome [4] | outcome [5] | outcome [6] | outcome [7] | outcome [8] | outcome [9] | outcome [10] | outcome [11] | outcome [12]

NS(=O)(=O)c1cc2c(cc1C(F)(F)F)NC(Cc1ccccc1)NS2(=O)=O (stereo not given)
inactive: outcome [3] | outcome [4] | outcome [5] | outcome [13] | outcome [6] | outcome [7] | outcome [8] | outcome [9] | outcome [10] | outcome [12]

Clc1ccc2nsnc2c1NC1=NCCN1
inactive: outcome [3] | outcome [4] | outcome [5] | outcome [13] | outcome [7] | outcome [8] | outcome [9] | outcome [10] | outcome [12]

CN1C(C(=O)Nc2ccccn2)=C(O)c2ccccc2S1(=O)=O
inactive: outcome [3] | outcome [4] | outcome [5] | outcome [13] | outcome [7] | outcome [8] | outcome [9] | outcome [10] | outcome [12]

NC(N)=NC(=O)Cc1c(Cl)cccc1Cl
inactive: outcome [3] | outcome [4] | outcome [5] | outcome [13] | outcome [6] | outcome [7] | outcome [8] | outcome [9] | outcome [10] | outcome [11] | outcome [12]

NS(=O)(=O)c1cc(C2(O)NC(=O)c3ccccc32)ccc1Cl (stereo not given)
inactive: outcome [3] | outcome [4] | outcome [5] | outcome [13] | outcome [6] | outcome [7] | outcome [8] | outcome [9] | outcome [10] | outcome [12]

CCc1cc(C(N)=S)ccn1
inactive: outcome [3] | outcome [4] | outcome [5] | outcome [13] | outcome [6] | outcome [7] | outcome [8] | outcome [9] | outcome [10] | outcome [12]

Nc1ccc(S(=O)(=O)c2ccc(N)cc2)cc1
inactive: outcome [3] | outcome [4] | outcome [5] | outcome [13] | outcome [7] | outcome [8] | outcome [9] | outcome [10] | outcome [11] | outcome [12]

NC(=O)c1cnccn1
inactive: outcome [3] | outcome [4] | outcome [5] | outcome [13] | outcome [7] | outcome [8] | outcome [9] | outcome [10] | outcome [12]

Nc1ncn([C@H]2C[C@H](O)[C@@H](CO)O2)c(=O)n1
inactive: outcome [3] | outcome [4] | outcome [5] | outcome [13] | outcome [6] | outcome [7] | outcome [8] | outcome [9] | outcome [10] | outcome [12]

CCS(=O)(=O)CCn1c([N+](=O)[O-])cnc1C
inactive: outcome [3] | outcome [4] | outcome [5] | outcome [13] | outcome [7] | outcome [8] | outcome [9] | outcome [10] | outcome [11] | outcome [12]

Cc1nnc(SCC2=C(C(=O)O)N3C(=O)[C@@H](NC(=O)Cn4cnnn4)[C@H]3SC2)s1
inactive: outcome [3] | outcome [4] | outcome [5] | outcome [13] | outcome [7] | outcome [8] | outcome [9] | outcome [10] | outcome [12]

C=C[C@H]1CN2CC[C@H]1C[C@H]2[C@H](O)c1ccnc2ccc(OC)cc12
active: AC50 [13] 25.1 µM | AC50 [6] 22.4 µM | AC50 [9] 22.4 µM
inactive: outcome [3] | outcome [4] | outcome [5] | outcome [7] | outcome [12]

C#CCN[C@@H]1CCc2ccccc21
inactive: outcome [3] | outcome [4] | outcome [5] | outcome [13] | outcome [6] | outcome [7] | outcome [8] | outcome [9] | outcome [10] | outcome [11] | outcome [12]

Nc1nc2ccc(OC(F)(F)F)cc2s1
inactive: outcome [3] | outcome [4] | outcome [5] | outcome [7] | outcome [8] | outcome [9] | outcome [10] | outcome [11] | outcome [12]

CC1COc2c(N3CCN(C)CC3)c(F)cc3c(=O)c(C(=O)O)cn1c23 (stereo not given)
inactive: outcome [3] | outcome [4] | outcome [5] | outcome [13] | outcome [7] | outcome [8] | outcome [9] | outcome [10] | outcome [11] | outcome [12]

S=c1nc[nH]c2nc[nH]c12
inactive: outcome [3] | outcome [4] | outcome [5] | outcome [7] | outcome [8] | outcome [9] | outcome [10] | outcome [11] | outcome [12]
